# According to PubChem BioAssay (NCATS):
# Records with an inconclusive call do not appear. Entries that show only a call come without a potency. The source made the active and inactive calls. The call rests on the fitted dose curve; in most records, active means well fitted activation curve with a large enough effect in the main read-out, with a control signal flat (not every such curve was filed as active); inconclusive means small, poorly fitted or top-dose-only effect, or effect the other way, or a change in a side signal; inactive means flat fitted curve, though single readings scatter.
# Molecular target: 3',5'-cyclic-AMP phosphodiesterase 4B (Homo sapiens) (UniProt Q07343)
# Assay: qHTS Assay for Inhibitors of PDE-IV (AID 607)
# Conditions: HEK293 ACTOne CNG channel cells, membrane potential fluorescence; series mostly up to 22.9 µM
# Text: NIH Chemical Genomics Center [NCGC]
# NIH Molecular Libraries Screening Centers Network [MLSCN]
# The cyclic nucleotide phosphodiesterases (PDEs) are proteins that catalyze hydrolysis of 3', 5'-cyclic nucleotides, such as cyclic adenosine monophosphate (cAMP) and cyclic guanosine monophosphate (cGMP), to their corresponding 5'-nucleotide monophosphates. These enzymes play an important role in controlling cellular concentrations of cyclic nucleotides and have a central role in a variety of intracellular signaling events. cAMP PDEs are emerging as a promising class of drug targets in asthma and cardiovascular disease therapeutic areas.
# There are no commercially available cell-based screening assays for PDE inhibitors: currently biochemical assays are done using pure substrates (cAMP or cGMP) and purified recombinant PDE enzymes. As with other biochemical screens on intracellular targets, false positives and false negatives may result from issues involving cell membrane permeability, cellular metabolism, and the like.
# Here we report the development of a cell-based screening assay for cAMP phosphodiesterase (PDE) inhibitors. The assay is based on the BD ACTOne# technology (BD Biosciences) which utilizes a modified cyclic nucleotide-gated channel (CNG) to monitor intracellular cAMP changes in live cells. The CNG channel is localized on the plasma membrane, and opens when the intracellular cAMP level increases, resulting in ion flux and cell membrane depolarization. The influx of cations through the CNG channel can be quantified using membrane potential (MP) dyes. We modified the BD ACTOne technology to allow the detection of PDE inhibitors, and performed an inhibitor screen for PDE-IV, which is expressed endogenously in HEK293 cells. We optimized this assay in homogeneous 1536-well plate assay format for high throughput screening.
# NCGC Assay Protocol Summary:
# The medium contained 10% FBS (Invitrogen), 2 mM L-glutamine, and 250 ug/ml G418 (Cellgro) and 1 ug/ml puromycin (Clontech). ACTOneTM parental cells (BD Biosciences) were maintained in the same medium without puromycin.
# The activity of the CNG channel was measured by BD ACTOneTM membrane potential dye kit (BD Biosciences). Forskolin, a positive control for cAMP activation and RO 20-1724, a PDE inhibitor, were both purchased from Sigma and solublized in DMSO.
# Sequence,Parameter,Value,Description
# 1,Reagent,3 uL,1000 cells/well 1536 TC treated Black plate
# 3,Compound,0.5 uL,Kalypsys dispense RO 20-1724 100 uM final [A]
# 4,Reagent,3 uL,BD membrane potential dye
# 6,Compound,23 nL,Final concentration was 0.7nM to 22.9uM
# 8,Detector,EX 535 / EM 590 [B],Envision
# Footnotes: [A] The stock 2 mM RO 20-1724 PDE inhibitor was made in 10 % DMSO. Parental cell line received 10 uM forskolin + 100 uM RO. [B] Envsion settings: Bottom Excitation 535/20 nm top emission 590/20, gain of 150 and 5 flashes per well.
# Keywords: PDE, PDE-IV, cytotoxicity, flourescence, MLSMR, MLSCN, NIH Roadmap, qHTS, NCGC
# Chain of 3',5'-cyclic-AMP phosphodiesterase 4B (Homo sapiens) (Q07343 whole entry, looked up): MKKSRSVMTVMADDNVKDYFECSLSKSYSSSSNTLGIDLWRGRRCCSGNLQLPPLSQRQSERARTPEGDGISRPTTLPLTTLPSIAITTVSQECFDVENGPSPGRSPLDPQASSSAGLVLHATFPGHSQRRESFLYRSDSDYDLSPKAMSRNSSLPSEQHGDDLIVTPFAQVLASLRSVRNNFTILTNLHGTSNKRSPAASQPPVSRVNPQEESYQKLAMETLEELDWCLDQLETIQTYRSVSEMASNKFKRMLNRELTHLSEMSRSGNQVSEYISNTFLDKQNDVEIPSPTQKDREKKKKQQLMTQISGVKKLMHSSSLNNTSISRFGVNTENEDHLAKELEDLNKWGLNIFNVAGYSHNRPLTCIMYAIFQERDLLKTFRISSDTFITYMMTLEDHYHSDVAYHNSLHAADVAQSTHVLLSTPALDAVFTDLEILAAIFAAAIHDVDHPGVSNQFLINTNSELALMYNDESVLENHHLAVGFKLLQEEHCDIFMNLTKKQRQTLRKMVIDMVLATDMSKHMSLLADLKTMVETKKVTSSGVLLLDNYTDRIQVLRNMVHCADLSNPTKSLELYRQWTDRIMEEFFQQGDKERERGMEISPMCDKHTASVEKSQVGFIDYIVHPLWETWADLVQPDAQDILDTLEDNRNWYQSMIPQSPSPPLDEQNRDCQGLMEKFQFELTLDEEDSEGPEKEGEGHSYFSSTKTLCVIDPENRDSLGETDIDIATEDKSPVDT
row,Structure (SMILES),Potency
1,CC(C)C[C@@H](CC(=O)N[C@@H](CCC(=O)O)CC(=O)O)NC(=O)[C@@H]1CCCC[C@H]1NC(=O)C[C@H](CCCN)NC(=O)C[C@H](CO)NC(=O)[C@@H]1CCCC[C@H]1N,inactive
2,CCN1CCC[C@@H]1CNC(=O)c1c(OC)ccc(I)c1O,inactive
3,COC(=O)[C@@]1(Cc2ccc(OC)cc2)[C@H]2c3cc(C(=O)N4CCCC4)n(CCn4cc([N+](=O)[O-])nc4C)c3C[C@H]2CN1C(=O)c1ccccc1,inactive
4,CN1C[C@H](C(=O)N[C@]2(C)O[C@]3(O)[C@H]4CCCN4C(=O)[C@H](Cc4ccccc4)N3C2=O)C[C@H]2c3cccc4[nH]cc(c34)C[C@@H]21,inactive
5,CC(C)C[C@@H](CC(=O)N[C@@H](CCC(=O)O)CC(=O)O)NC(=O)[C@@H]1CCCC[C@H]1NC(=O)C[C@@H](NC(=O)C[C@H](CO)NC(=O)[C@@H]1CCCC[C@H]1N)C(C)C,inactive
6,COc1cccc2c1[C@@H]1CN(CCCCn3c(=O)[nH]c4c(sc5ncc(-c6ccccc6)nc54)c3=O)C[C@H]1CO2,inactive
7,CC(C)C[C@@H](CC(=O)N[C@@H](CCC(=O)O)CC(=O)O)NC(=O)[C@@H]1CNCC[C@H]1NC(=O)C[C@@H](NC(=O)C[C@H](Cc1c[nH]c2ccccc12)NC(=O)[C@@H]1CNCC[C@H]1N)C(C)C,inactive
8,COC(=O)[C@@]1(Cc2ccc(F)cc2)[C@H]2c3cc(C(=O)N(C)C)n(C)c3C[C@H]2CN1C(=O)c1ccccc1,inactive
9,COCCNc1nc(-c2ccc(N(C)C)cc2)nc2ccccc12,inactive
10,O=C(NC[C@@H]1CCCCN1)c1cc(OCC(F)(F)F)ccc1OCC(F)(F)F,inactive
11,CCNC(=O)[C@@H]1O[C@@H](n2cnc3c(N)nc(NCCc4ccc(CCC(=O)O)cc4)nc32)[C@H](O)[C@@H]1O,inactive
12,CCC[C@@H]1C[C@@]1(CCC)C(NC(=O)c1cccs1)c1ccc(Cl)cc1 (stereo not given in full),inactive
13,CC(=O)N1CC2(CC2)CC1c1ccccc1 (stereo not given),inactive
14,CCCc1cc2c(n1Cc1ccc(OC)cc1)C(C)C1CN(C(=O)c3ccccc3)C(C)(C(=O)OC)C21 (stereo not given),inactive
15,NCCC[C@@H](CC(=O)N[C@@H]1CCNC[C@H]1C(=O)N[C@H](CC(=O)N[C@@H](CCC(=O)O)CC(=O)O)Cc1c[nH]c2ccccc12)NC(=O)C[C@H](CO)NC(=O)[C@@H]1CNCC[C@H]1N,inactive
16,COC(=O)[C@@H]1C[C@H]1[C@@H](NC(=O)OCc1ccccc1)c1ccccc1,inactive
17,CC(=O)O[C@@H]1[C@H]([N+]2(C)CCCCC2)C[C@@H]2[C@@H]3CC[C@@H]4C[C@@H](OC(C)=O)[C@H]([N+]5(C)CCCCC5)C[C@@]4(C)[C@H]3CC[C@]21C,inactive
18,NCCC[C@@H](CC(=O)N[C@@H]1CCNC[C@H]1C(=O)N[C@H](CC(=O)N[C@@H](CCC(=O)O)CC(=O)O)Cc1c[nH]c2ccccc12)NC(=O)C[C@H](CO)NC(=O)[C@@H]1CCCC[C@H]1N,inactive
19,COC(=O)[C@H]1C[C@@H]1[C@H](NC(=O)OCc1ccccc1)c1ccccc1,inactive
20,CNC(=O)[C@H](C)[C@H]1C[C@]1(C)[C@H](NC(=O)OCc1ccccc1)c1ccccc1,inactive

row,Structure (SMILES),Potency
1,C[C@@H](C(=O)NCCF)[C@H]1C[C@]1(C)[C@H](NC(=O)OCc1ccccc1)c1ccccc1,inactive
2,CC(=O)c1c(O)c(C)c(O)c2c1OC1=CC(=O)[C@H](C(C)=O)C(=O)[C@]12C,inactive
3,COc1cc(C(=O)O[C@@H]2CC(C)=CC[C@@]3(C)CC[C@](O)(C(C)C)[C@H]23)ccc1O,inactive
4,CN1C[C@@H](C(=O)N[C@]2(C)O[C@]3(O)[C@H]4CCCN4C(=O)[C@H](Cc4ccccc4)N3C2=O)C[C@H]2c3cccc4[nH]cc(c34)C[C@@H]21,inactive
5,COCCn1c(C(=O)N2CCCC2)cc2c1C[C@H]1CN(C(=O)c3ccccc3)[C@@](Cc3ccc(F)cc3)(C(=O)OC)[C@@H]21,inactive
6,Nc1ncnc2c1ncn2[C@@H]1O[C@@H](CO)[C@H](O)[C@@H]1O,inactive
7,CC[C@H]1C(=O)OC[C@@H]1Cc1cncn1C,inactive
8,COc1ccc2oc(-c3ccc(O)cc3)cc(=O)c2c1,inactive
9,CC(C)C[C@@H](CC(=O)N[C@@H](CCCN)CC(=O)N[C@@H]1CCCC[C@H]1C(=O)N[C@H](CC(=O)N[C@@H](CCC(=O)O)CC(=O)O)CC(C)C)NC(=O)[C@@H]1CCCC[C@H]1N,inactive
10,CC(=O)N[C@H](Cc1c[nH]c2ccccc12)C(=O)O,inactive
11,CCCC/C=C/C(NC(=O)c1ccco1)c1ccccc1 (stereo not given),inactive
12,COC(=O)[C@@]1(Cc2ccccc2)[C@H]2c3cc(C(=O)N4CCCC4)n(CC4CC4)c3C[C@H]2CN1C(=O)c1ccccc1,inactive
13,O=c1cc(-c2cccc(O)c2O)oc2ccccc12,inactive
14,COC(=O)[C@@]1(Cc2ccc(OC)cc2)[C@H]2c3cc(C(=O)N4CCCC4)n(CCSCCO)c3C[C@H]2CN1C(=O)c1ccccc1,inactive
15,CC(C)[C@@H](CC(=O)N[C@@H]1CCNC[C@H]1C(=O)N[C@H](CC(=O)N[C@@H](CCC(=O)O)CC(=O)O)Cc1c[nH]c2ccccc12)NC(=O)C[C@H](Cc1c[nH]c2ccccc12)NC(=O)[C@@H]1CNCC[C@H]1N,inactive
16,Cc1cc(-c2cc(C)c(O)c(C(C)(C)C)c2)cc(C(C)(C)C)c1O,inactive
17,O=C(NCc1cc(F)cc2c1OCCO2)[C@H]1C[C@@H]1[C@H](NP(=O)(c1ccccc1)c1ccccc1)c1ccccc1,inactive
18,CC(C)(C)c1cc(Br)c(O)c(CN(Cc2cc(C(C)(C)C)cc(Br)c2O)C2CCCCC2)c1,inactive
19,C[C@@H](C(=O)Nc1ccc2ccccc2c1)[C@@H]1C[C@@]1(C)[C@@H](N)c1ccccc1,inactive
20,C[N+](C)(C)CCN(Cc1cccs1)c1ccccn1,inactive
